Test systems include HCT-15 colon; HT29 colon; SNB-75 CNS; SNB-19 CNS; U251 CNS; PC-3 prostate; SK-MEL-5 melanoma; UACC-62 melanoma; LOX IMVI melanoma; SK-MEL-28 melanoma; SK-MEL-2 melanoma; EKVX NSCLC; SN12C renal; UO-31 renal; TK-10 renal; ACHN renal; CAKI-1 renal; A498 renal; CCRF-CEM leukemia; MOLT-4 leukemia.
Holding throughout (test): NCI-60 one-dose screen, 48 h (100 = growth as untreated, 0 = no growth, -100 = all killed)
Common to all, as to conditions: 10 µM unless noted

This is part of a sample that, as a whole, favours compounds with a hit. Of some 83,000 tested, about 20% had one in any assay.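 Percent growth is the endpoint: 0 to 100 indicates growth inhibition (40 means 60% inhibition), 0 means no net growth, and negative values indicate cell death.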 Unmarked numbers belong to inactive results. Activity calls are given as the source filed them. How the source made its calls: active means growth percent below 10; inactive means the rest.

For `N=c1c2cc(-c3ccccc3)oc2ncn1/N=C/c1ccc(Br)cc1`, the growth in the test on HCT-15 colon was 57.9%; in the test with HT29 colon, 102%; in the test on SNB-75 CNS it was 58%; with SNB-19 CNS, 74.9%; in the test with U251 CNS, 45.9%; with PC-3 prostate, 75.3%. For the same compound, the growth was 97.1% in the test with SK-MEL-5 melanoma; 90.4% with UACC-62 melanoma; 45.3% in the test with LOX IMVI melanoma; 77.8% in the test with SK-MEL-28 melanoma; 104% in the test on SK-MEL-2 melanoma; 79.4% with EKVX NSCLC. Also, the growth in the test on SN12C renal is 60%; in the test with UO-31 renal, 85.4%; in the test on TK-10 renal, 111%; in the test on ACHN renal it was 19.3%; with CAKI-1 renal it was 88.5%; in the test with A498 renal it was 80.4%. Also, the growth with CCRF-CEM leukemia is 68.7%; in the test with MOLT-4 leukemia, 85%.

For the compound `C#CCOC(=O)[C@@H]1CCCN1CC#C`, the growth in the test on HCT-15 colon is 85.7%; in the test on HT29 colon it was 82.4%; in the test with SNB-75 CNS, 77.8%; in the test with SNB-19 CNS, 86.9%; in the test with U251 CNS, 81.4%; in the test on PC-3 prostate, 51.2%. The growth is 90.2% with SK-MEL-5 melanoma; 92.8% with UACC-62 melanoma; 77.7% with LOX IMVI melanoma; 107% with SK-MEL-28 melanoma; 98.2% with SK-MEL-2 melanoma; 86.3% in the test with EKVX NSCLC. In addition, the growth with SN12C renal is 92.6%; with UO-31 renal, 66.1%; in the test with TK-10 renal, 96.2%; in the test on ACHN renal, 85.7%; in the test with CAKI-1 renal it was 76.3%; in the test with A498 renal, 93.5%. Further, the growth in the test with CCRF-CEM leukemia is 81.9%; in the test with MOLT-4 leukemia, 61.5%.

As for `Cc1[nH]c(C(=O)Nc2ccccc2OCc2cccc(C(=O)N3CCC[C@@H](N)C3)c2)c(Cl)c1Cl`, the growth is -78.6% (active) with HCT-15 colon; -71.9% (active) with HT29 colon; -96.3% (active) with SNB-75 CNS; -84.4% (active) in the test on SNB-19 CNS; -83.9% (active) with U251 CNS; -88.9% (active) in the test with PC-3 prostate. For the same compound, the growth was -97.7% (active) in the test on SK-MEL-5 melanoma; -90.8% (active) in the test on UACC-62 melanoma; -90% (active) with LOX IMVI melanoma; -84.6% (active) with SK-MEL-28 melanoma; -74.1% (active) in the test on SK-MEL-2 melanoma; -93.4% (active) in the test on EKVX NSCLC. Moreover, the growth in the test with SN12C renal is -79.4% (active); in the test on UO-31 renal, -89.5% (active); with TK-10 renal it was -90.2% (active); in the test with ACHN renal it was -96.4% (active); with CAKI-1 renal, -92.8% (active); in the test with A498 renal it was 56.2%. Further, the growth in the test with CCRF-CEM leukemia is -26.6% (active); in the test with MOLT-4 leukemia, -55.2% (active).

As to `CC1=NC2=NN3C(=NN2C(c2ccccc2)=C1)N=NC(c1ccc(Br)cc1)=C3c1ccc(Br)cc1`, the growth in the test with HCT-15 colon was 103%; with HT29 colon, 105%; in the test with SNB-75 CNS, 117%; in the test with SNB-19 CNS it was 98.1%; in the test with U251 CNS it was 103%; in the test on PC-3 prostate, 97.1%. Moreover, the growth in the test with SK-MEL-5 melanoma was 106%; in the test on UACC-62 melanoma it was 89.9%; in the test on LOX IMVI melanoma, 100%; with SK-MEL-28 melanoma, 105%; in the test on SK-MEL-2 melanoma, 103%; in the test with EKVX NSCLC, 96%. For the same compound, the growth in the test on SN12C renal is 101%; in the test on UO-31 renal it was 80.1%; with TK-10 renal it was 128%; with ACHN renal, 99.3%; with CAKI-1 renal it was 95.7%; in the test with A498 renal, 98.7%. Also, the values for the growth with CCRF-CEM leukemia and with MOLT-4 leukemia were 106% and 99.8%, respectively.

Consider `NS(=O)(=O)c1ccc(-n2cc(CN3CCNCC3)nn2)cc1`, for which the growth was 104% with HCT-15 colon; 109% in the test with HT29 colon; 92.1% with SNB-75 CNS; 102% in the test with SNB-19 CNS; 105% in the test on U251 CNS; 102% in the test on PC-3 prostate. Also, the growth is 100% in the test on SK-MEL-5 melanoma; 99% with UACC-62 melanoma; 107% in the test with LOX IMVI melanoma; 111% in the test on SK-MEL-28 melanoma; 110% with SK-MEL-2 melanoma; 104% with EKVX NSCLC. In addition, the growth in the test with SN12C renal is 110%; in the test with UO-31 renal it was 92.9%; in the test with TK-10 renal it was 100%; in the test on ACHN renal, 109%; in the test on CAKI-1 renal, 95.9%; with A498 renal, 107%. Besides, the values for the growth in the test on CCRF-CEM leukemia and in the test with MOLT-4 leukemia were 109% and 103%, respectively.

Take `C=C(C)[C@@H]1CC[C@]2(C(=O)NCCCCCN(CCC#N)CCC#N)CC[C@]3(C)[C@H](CC[C@@H]4[C@@]5(C)CCC(=O)C(C)(C)[C@@H]5CC[C@]43C)[C@@H]12`: the growth is 105% with HCT-15 colon; 108% with HT29 colon; 62.1% in the test with SNB-75 CNS; 107% with SNB-19 CNS; 115% in the test on U251 CNS; 92.3% in the test with PC-3 prostate. The growth in the test with SK-MEL-5 melanoma was 99.5%; with UACC-62 melanoma, 84%; in the test on LOX IMVI melanoma it was 87.8%; in the test on SK-MEL-28 melanoma, 108%; with SK-MEL-2 melanoma it was 106%; in the test with EKVX NSCLC, 75.2%. The growth is 89.3% in the test with SN12C renal; 71.6% in the test on UO-31 renal; 74.7% in the test on TK-10 renal; 98.7% in the test on ACHN renal; 61.1% in the test on CAKI-1 renal; 48.9% in the test on A498 renal. Further, the growth with MOLT-4 leukemia is 92%.

With `CNC1CCc2c(sc(NC(=O)c3ccc(C(C)(C)C)cc3)c2C(N)=O)C1` (centres undefined), the growth in the test with HCT-15 colon is 4.54% (active); with HT29 colon, -0.193% (active); in the test on SNB-75 CNS, 78.8%; with SNB-19 CNS, 55.6%; with U251 CNS, 3.54% (active); in the test on PC-3 prostate, 40%. Moreover, the growth in the test with SK-MEL-5 melanoma was 83.6%; in the test with UACC-62 melanoma it was 60.5%; in the test on LOX IMVI melanoma, -88.1% (active); with SK-MEL-28 melanoma it was 63.2%; with SK-MEL-2 melanoma it was 72.8%; in the test on EKVX NSCLC it was 54.6%. The growth with SN12C renal was 69.2%; with UO-31 renal it was 79.5%; in the test with TK-10 renal, 101%; with ACHN renal it was 37%; in the test on CAKI-1 renal, 42.4%; in the test with A498 renal, 73.9%. Moreover, the growth in the test on CCRF-CEM leukemia was 11.5%; in the test on MOLT-4 leukemia, 0.786% (active).

The values are drawn from PubChem BioAssay (NCI).
